# Hit rate of the full screen: of about 2,500 compounds, about 1,100 (44%) were called active.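 The calls were made as follows: active = inhibition above 50% at 4 µM in the single-point screen; inactive = inhibition of 50% or less.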 The set was probably picked from earlier hits. The list shows a part of the results.
# Test: TNF-a-driven NF-kB reporter inhibitors, primary screen, selectivity assay for NOD1/NOD2 signaling inhibitor project, cell-based, HEK293T NF-kB-Luc, luminescence (AID 1852)
# Conditions: TNF-a induced, 14 h, at 4 µM, active compounds read high
row,Compound,inhibition
1,CCCCc1nc(N2CCN(C(=O)c3ccco3)CC2)c(C#N)c2c1CCCC2,29.5% (inactive)
2,O=C(Nc1ccccc1C(=O)O)c1cc(S(=O)(=O)N2CCCCC2)c(Cl)cc1Cl,61% (active)
3,CC(NC(=O)OCc1ccccc1)C(=O)Oc1cc2oc(=O)cc(-c3ccccc3)c2cc1Cl (stereo not given),55.2% (active)
4,CC1(c2ccccc2)CC(C)(C)N2C(=O)/C(=C3\SC(=S)NC3=O)c3cccc1c32 (stereo not given),84.3% (active)
5,CCc1cccc(NS(=O)(=O)c2csc(C(N)=O)c2)c1,23.5% (inactive)
6,COc1ccc(-n2c(C)c([N+](=O)[O-])c3ccc(O)c(CN4CCCCC4)c32)cc1,28.8% (inactive)
7,Cc1ccc(OCCn2c(NC(=O)c3ccco3)nc3ccccc32)cc1,19.6% (inactive)
8,COc1cc(/C=C/[N+](=O)[O-])ccc1OCc1cccc(C(=O)O)c1,46% (inactive)
9,COc1cccc(C(=O)Nc2sc3c(c2C(=O)O)CCCC3)c1,30.7% (inactive)
10,O=[N+]([O-])c1ccc(NC(=S)NCc2ccc(F)cc2)cc1,22.1% (inactive)
11,O=C(CN1C(=O)c2ccccc2S1(=O)=O)c1ccc(F)cc1,29.1% (inactive)
12,COc1cc(/C=N/NC(=O)c2cc(-c3ccc4c(c3)OCO4)n[nH]2)ccc1O,55.4% (active)
13,COc1ccc2nc(Nc3nc(C)c(C(C)=O)s3)sc2c1,-12.9% (inactive)
14,S=c1[nH]nc(C2CCCCC2)n1/N=C/c1ccncc1,82.9% (active)
15,Cc1cc(OCc2ccc(C(=O)Nc3ccc(C(=O)O)cc3)o2)ccc1Cl,-32.8% (inactive)
16,O=C(NCc1cccnc1)/C(=C/c1ccc(-c2cccc(Cl)c2)o1)S(=O)(=O)c1ccccc1,99.5% (active)
17,Fc1ccc(NC(=S)N2CCCN(c3ccc(C(F)(F)F)cn3)CC2)c(F)c1,55.6% (active)
18,O=C(Nc1ccc([N+](=O)[O-])cc1)Nc1nc(-c2ccc(Cl)s2)cs1,42.8% (inactive)
19,COc1cccc(OCCOc2ccc(/C=C3\C(=N)N4N=C(S(C)(=O)=O)SC4=NC3=O)cc2OC)c1,-57.6% (inactive)
20,CCc1cc(C(=O)NC2CCCc3c2cnn3-c2cccc(C)c2C)n(C)n1 (stereo not given),59.1% (active)
21,COc1ccc(NS(=O)(=O)c2cccc(NC(=O)c3ccc(Cl)nc3)c2)cc1,42% (inactive)
22,Cc1ccc(S(=O)(=O)Nc2nc3ccccc3nc2Nc2cccc(S(=O)(=O)N3CCCC3)c2)cc1,71% (active)
23,Cn1c(Sc2ccc(Cl)cc2)c(C=O)c2ccccc21,34.4% (inactive)

row,Compound,inhibition
1,COc1cc(/C=C/c2ccc3cccc(OC)c3n2)c(OC(C)=O)c([N+](=O)[O-])c1,9.5% (inactive)
2,O=C(COc1ccc(Cl)cc1)Nc1nc(-c2ccc(S(=O)(=O)N3CCOCC3)cc2)cs1,26.4% (inactive)
3,Cc1ccc(C(C)C)c(OCc2ccc(-c3nnco3)cc2)c1,12.4% (inactive)
4,CCN(CC)S(=O)(=O)c1cccc(C(=O)c2c(C)cc3ccccn23)c1,27.9% (inactive)
5,S=C(NNc1ccnc2cc(Cl)ccc12)Nc1ccccc1Cl,64.6% (active)
6,O=C(CCl)Nc1cn(-c2ccccc2)nc1-c1ccc(F)cc1,-16.2% (inactive)
7,COCCCn1c(=O)c2sccc2n(Cc2cccc(C)c2)c1=O,29.7% (inactive)
8,COc1ccc2c(c1)c(C(C)=O)c(C)n2-c1ccc(C(C)=O)cc1,71.3% (active)
9,COC(=O)c1ccc2nc(Nc3nc4ccc(F)cc4s3)sc2c1,0% (inactive)
10,CN(C)/C=C/C(=O)c1ccc2noc(-c3ccccc3)c2c1,30.4% (inactive)
11,COc1ccc(-c2cc(=O)oc3cc(O)ccc23)cc1,2.6% (inactive)
12,O=C(N/N=C/c1c(O)ccc2ccccc12)c1ccc(CO)nc1,96.6% (active)
13,Nc1nc(CCl)nc(Nc2ccc3ccccc3c2)n1,-13.4% (inactive)
14,Cc1cc(Nc2nc3ccccc3nc2Cl)n(-c2ccc([N+](=O)[O-])cc2)n1,28.5% (inactive)
15,CC1CCCC(NC(=O)NC(=O)CCl)C1C (stereo not given),69.1% (active)
16,Cc1cccc(C2=NC(C(F)(F)F)(C(F)(F)F)c3c(n(-c4ccc(F)cc4)c(=O)[nH]c3=O)N2)c1,-13.7% (inactive)
17,CCOC(=O)CSc1n[nH]c(NC(=O)CC)n1,-7.7% (inactive)
18,O=C(OCn1ncc(Cl)c(Cl)c1=O)c1cccc(C(F)(F)F)c1,43% (inactive)
19,COc1ccc(CNC(=O)c2cc3c(C)nc4ccccc4c3o2)c(OC)c1,62.8% (active)
20,Cc1cccc(CSc2cccc3cccnc23)c1,104% (active)
21,Cc1sc2nc(-c3ccccn3)[nH]c(=O)c2c1-c1ccccc1,37.1% (inactive)
22,CCCOC(=O)c1ccc(Oc2cn[nH]c2-c2ccc(O)cc2O)cc1,17.1% (inactive)
23,CCOC(=O)C1=C(Cc2ccc(F)cc2)C(=O)c2ccccc2C1=O,90.8% (active)

row,Compound,inhibition
1,O=C1C(=O)N(c2nccs2)C(c2ccccc2)/C1=C(\O)c1ccc2c(c1)OCCO2 (stereo not given),31.4% (inactive)
2,CC(C)(C)c1ccc(-c2noc(CCC(N)=O)n2)cc1,73.6% (active)
3,O=C1CN(C(=O)Cn2ncc(Cl)c(Cl)c2=O)c2ccccc2N1,40.3% (inactive)
4,N#CCc1ccc(NC(=O)c2ccc(CN3CCc4ccccc4C3)cc2)cc1,58.1% (active)
5,COc1ccccc1-c1cc(C(F)(F)F)nc(S(=O)(=O)CCCC(=O)Nc2cccnc2Cl)n1,37.1% (inactive)
6,COc1ccc(C2=Nn3c(nnc3-c3ccncc3)SC2)cc1,70.4% (active)
7,O=C(Nc1ccccc1C(=O)O)c1cccc(NS(=O)(=O)c2ccc(Br)cc2)c1,55.5% (active)
8,CC[n+]1ccc(/C=C/c2ccc(N(C)C)cc2)c2ccccc21,62.5% (active)
9,CC(=O)c1cn(CCOc2ccccc2C)c2ccccc12,46.6% (inactive)
10,Oc1ccc(CCNc2ncnc3ccc(Cl)cc23)cc1,86.6% (active)
11,Cc1nc2ccc(NC(=O)c3cccc(S(=O)(=O)N(C)c4ccccc4)c3)cc2s1,53.4% (active)
12,O=C(Nc1ccc(N2CCN(Cc3ccccc3F)CC2)cc1)c1ccc([N+](=O)[O-])o1,20% (inactive)
13,O=C(Nc1nnc(C2CC2)s1)c1cccc(S(=O)(=O)N2CCc3ccccc32)c1,9.3% (inactive)
14,CCCS(=O)(=O)c1cnc(C2COc3ccccc3O2)nc1N (stereo not given),48.4% (inactive)
15,COc1ccc(-c2cc(=O)oc3cc(OC(=O)C4CCCCC4)c(Cl)cc23)cc1,95.3% (active)
16,O=C(Nc1nnc(-c2ccccc2Cl)o1)c1ccc(S(=O)(=O)N2CCCCCC2)cc1,93.9% (active)
17,COc1ccc(Oc2ccccc2/C=N/O)cc1,81.6% (active)
18,Cc1c(CCC(=O)O)c(=O)oc2cc(OCc3ccccc3Br)ccc12,75.3% (active)
19,CCOc1ccc(Nc2ncnc3ccc([N+](=O)[O-])cc23)cc1,63.8% (active)
20,CC(C)(C)c1ccc(-c2noc(CCC(=O)NCc3ccco3)n2)cc1,44.3% (inactive)
21,CS(=O)(=O)c1ccc(S(=O)CC(=O)OCc2ccccc2)c([N+](=O)[O-])c1 (stereo not given),50.2% (active)
22,Cc1ccc(S(=O)(=O)NC(CC(C)C)C(=O)N2CC(C)OC(C)C2)cc1 (stereo not given),9.2% (inactive)
23,COc1cc(/C=N/Nc2nc3c(c(=O)n(C)c(=O)n3C)n2Cc2ccccc2)ccc1OC(=O)c1ccco1,52.5% (active)

row,Compound,inhibition
1,CCCNC(=O)COC(=O)c1ccccc1C(=O)c1ccc(Cl)c([N+](=O)[O-])c1,65.9% (active)
2,NC(=O)c1c(NC(=O)CCCC(=O)O)sc2c1CCCCCC2,16.7% (inactive)
3,COc1ccccc1CN(Cc1nc2ccccc2c(=O)[nH]1)S(=O)(=O)c1ccc2ccccc2c1,92.1% (active)
4,Cn1c(/C=C/c2ccc(Cl)cc2Cl)c([N+](=O)[O-])c(=O)n(C)c1=O,71.4% (active)
5,Cc1cc(C=O)c(C)n1-c1ccc(N2CCCCC2)c([N+](=O)[O-])c1,47.6% (inactive)
6,Cc1ccc(Cc2c(C)c(C#N)c3[nH]c4ccccc4n3c2=O)cc1,74.6% (active)
7,CS(=O)(=O)Nc1ccccc1C(=O)Nc1cc(Cl)cc(Cl)c1,74.6% (active)
8,COc1ccc(-n2c(Cc3cccn3C)nnc2SCC(=O)Nc2ccc(F)cc2)cc1,-4% (inactive)
9,COc1ccc(C(=O)Nc2sc3c(c2C(=O)NCc2ccco2)CCCC3)cc1OC,-42.2% (inactive)
10,O=C(c1ccc(S(=O)(=O)Cc2ccccc2Cl)c([N+](=O)[O-])c1)N1CCN(c2ccccn2)CC1,58.6% (active)
11,Cc1cccc(Nc2nc(N)nc(CCl)n2)c1C,18.1% (inactive)
12,COc1cc(NS(=O)(=O)c2ccc3ccccc3c2)c2ncccc2c1,55.6% (active)
13,O=C(NNC1=C(C(=O)C(F)(F)F)CCC1)c1ccccc1O,15% (inactive)
14,COc1ccc(NS(=O)(=O)c2ccc3ccccc3c2)c2ncccc12,27.9% (inactive)
15,O=C(NCCCSc1ccccc1)c1cc(Br)ccc1O,69.9% (active)
16,COc1ccc(CC(=O)Nc2ccncc2Cl)cc1,54% (active)
17,O=c1c2c(nc3c(-c4cccc(Br)c4)c[nH]n13)CCCC2,83% (active)
18,c1ccc2c(c1)ncn2-c1ccc(-c2ccnc(-c3ccncc3)n2)cc1,59.7% (active)
19,O=C(N/N=C/c1ccc([N+](=O)[O-])s1)c1ccccc1Br,50.8% (active)
20,N#CC1=C(SCC(=O)NC23CC4CC(CC(C4)C2)C3)NC(=O)C(C#N)C12CCCCC2 (stereo not given),66.1% (active)
21,CCN(CC)C(=O)C1CCCN(C(=O)c2cc(COc3ccc4ncccc4c3)on2)C1 (stereo not given),36% (inactive)

# — PubChem BioAssay AID1852 (Sanford-Burnham Center for Chemical Genomics, 2009)
